The list is not random: actives were taken first. Their share in the collection is about 2.2%.
Ba/F3 V617F tox = lowers viability of Ba/F3 cells expressing EpoR and JAK2V617F | ATP luminescence | inhibition, % at 5.6 µM | 1.1% of 220,000 active | AID 1446;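 active = inhibition above the campaign mean plus 3 SD over all tested compounds, cut at about 24% in these data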;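 note: cytokine-independent growth of Ba/F3 cells driven by EpoR plus mutant JAK2; 0% = DMSO-treated cells and 100% = JAK inhibitor I control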
BaF3 parental = parental Ba/F3 viability inhibition as JAK2V617F counter-screen | CellTiter-Glo ATP luminescence | inhibition, % at 5.6 µM | 1.1% of 220,000 active | AID 1486;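 active = inhibition above a per-campaign cutoff, the mean inhibition of all tested compounds plus 3 SD, cut at about 27% in these data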;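 note: 0% = DMSO wells and 100% = JAK Inhibitor I control wells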
IEC-6 tox-1 = counter-screen for KLF5 inhibitors: cytotoxicity in IEC-6 cells; AID 1825; IEC-6 cytotoxicity, luminescence viability; 0.78% of 290,000 active; inhibition, % at 5 µM;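 note: 0% = plate median of test compound wells and 100% = cytotoxic reference compound wells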
APP transl inh = APP translation inhibition; SH-SY5Y APP 5'UTR-luciferase reporter, luminescence; inhibition, % at 2 µM; 0.82% of 190,000 active;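 active = inhibition above a set limit, derived from the sample mean plus 3 SD, cut at about 45% in these data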
aSyn 5UTR inh = MLPCN primary screen, SNCA 5' untranslated region; alpha-synuclein 5'UTR reporter, inhibitor activity; inhibition, % (tested at 7.5 µM); 0.82% of 300,000 active; in the data active = inhibition above about 60%;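 note: H4 neuroglioblastoma cells stably carrying SNCA 5'UTR luciferase fusion; 0% = DMSO wells and 100% = positive control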
KLF5 inhibitor = suppresses KLF5 promoter-driven expression | DLD-1 KLF5 promoter-luciferase reporter, luminescence | inhibition, % at 5 µM | 0.23% of 290,000 active | AID 1700;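 active = inhibition above a per-plate limit of that plate's mean compound inhibition plus 3 SD, cut at about 60% in these data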;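 note: 0% = DMSO wells and 100% = LY294002 at 200 µM; higher means less KLF5 promoter-driven luciferase light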
KLF5 inh confirm = confirmation of KLF5 inhibitors | shares compounds with KLF5 inhibitor | DLD-1 KLF5 promoter firefly luciferase reporter, luminescence | inhibition, % at 4 µM | 79% of 610 active | AID 1834;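 active = inhibition above a set limit taken from the earlier primary screen, cut at about 63% in these data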;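 note: 0% = DMSO wells and 100% = LY294002 at 200 µM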
IEC-6 tox-2 = rat IEC-6 cytotoxicity, KLF5 inhibitor counter-screen; shares compounds with KLF5 inhibitor; IEC-6 rat intestinal cells, viability luminescence; inhibition, % at 4 µM; 56% of 610 active; in the data active = inhibition above about 23%;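 note: cells exposed to compounds for 48 hours before viability read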
IEC-6 tox confirm = IEC-6 cytotoxicity, confirmation assay. shares compounds with IEC-6 tox-1. 63% of 1,900 active. IEC-6 rat intestinal epithelial viability, luminescence. inhibition, % at 5 µM;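 note: 0% = vehicle and 100% = reference cytotoxic drug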
* = called active by the depositor; / = no result given. Cut-off read from the data, not from the text of the source, unless noted: active = inhibition above about 22%; inactive = the rest.

SMILES | Ba/F3 V617F tox | BaF3 parental | IEC-6 tox-1 | APP transl inh | aSyn 5UTR inh | KLF5 inhibitor | KLF5 inh confirm | IEC-6 tox-2 | IEC-6 tox confirm
CCC1(O)c2ccccc2-c2ncccc21 (stereo not drawn) | 0 | 2 | -2 | -6 | 3 | 1 | / | / | /
Nc1nc(Cl)nc2c1ncn2[C@@H]1O[C@H](CO)[C@@H](O)[C@H]1O | 0 | 3 | 44* | -1 | 13 | 31 | / | / | -6
O=[N+]([O-])c1cc([N+](=O)[O-])c2cc3ccccc3nc2c1 | / | / | 46* | / | -176 | 3 | / | / | 12
CCOc1ccc(CCNC(=O)Cc2ccc(NC(=O)C3=C(C)OCCS3)cc2)cc1 | / | / | 3 | / | -56 | -31 | / | / | /
CCOc1ccc(-c2cc(N3C(=O)Nc4ccccc4N3O)n[nH]2)cc1 | 76* | 77* | 70* | 25 | -7 | 69* | 2 | 19 | 2
CCOc1ccccc1NS(=O)(=O)c1ccc(-c2cnc(C3CC3)o2)cc1 | / | / | 90* | / | 20 | 78* | 83* | 64* | 59*
Cc1ccc(-n2c(=O)c(C#N)cc3c(=O)n4ccccc4nc32)cc1 | -2 | 3 | -4 | 2 | -5 | 3 | / | / | /
COc1ccccc1/C=N/NC(=O)c1nnn(-c2nonc2N)c1-c1cccs1 | / | / | -2 | / | -80 | -2 | / | / | /
CCCN1C(=O)/C(=C/c2ccc(C)s2)SC1=Nc1ccc(OC)cc1 | 1 | -1 | -2 | 0 | 15 | -14 | / | / | /
O=C(Nc1nc2ccccc2[nH]1)c1ccccc1F | 50* | 46* | 43* | 1 | 108* | 76* | 75* | 46* | 57*
CCCCS(=O)(=O)/C=C\C=C/S(=O)(=O)CCCC | 101* | 105* | 102* | 98* | -9 | 103* | 92* | 100* | 40*
CCC(=O)NC(c1ccc(C)cc1)c1ccc2cccnc2c1O (stereo not drawn) | / | / | 61* | / | 81* | 73* | / | / | 82*
CCOCCCNc1ncnc2c1[nH]c1ccccc12 | 3 | 22 | 10 | -7 | -20 | -10 | / | / | /
CC(=O)c1ccc(N(C(=O)c2csnn2)C(C(=O)NC(C)(C)C)c2cccs2)cc1 (stereo not drawn) | -1 | 5 | -5 | -15 | -8 | -9 | / | / | /
Cc1nn(C)c(C)c1/C=C(/C(=O)C(C)C)n1cncn1 | 2 | -5 | 3 | / | -10 | -25 | / | / | /
COc1ccc2c(c1)C(C)=CC(C)(C)N2S(=O)(=O)c1ccc(C)cc1 | 70* | 74* | 81* | 84* | -63 | 87* | 88* | 55* | 53*
C/C(=N\NC(=O)CCCNc1ccccc1)c1ccncc1 | 0 | 6 | 6 | -8 | 5 | -38 | / | / | /
Cc1ccc(CNC(=O)CCc2c(C)nn(-c3ccc(N4CCOCC4)nn3)c2C)cc1 | / | / | -4 | / | -3 | -19 | / | / | /
Cc1ccc(N2C(=O)c3cccc4c(N)ccc(c34)C2=O)c2cccnc12 | 92* | 85* | 86* | / | 100* | 63* | 90* | 72* | 74*
COC(=O)c1ccc(NC(=O)CN2CCN(S(=O)(=O)c3ccc(Br)cc3)CC2)cc1 | / | / | -5 | / | 8 | -4 | / | / | /
C=CCN(C(=O)c1csnn1)C(C(=O)NCc1ccc(F)cc1)c1ccccc1F (stereo not drawn) | / | / | 0 | / | -29 | 10 | / | / | /
COc1ccc(OC)c(NC(=O)C(=O)NNC(=O)C23CC4CC(CC(C4)C2)C3)c1 | -1 | 2 | 1 | / | 9 | 12 | / | / | /
COc1ccc2c(c1)C=C([C@@H]1C[C@H]3CN(c4ccccc4)C(=O)[C@]34CCCN14)CO2 | 99* | 101* | 87* | -3 | -24 | 75* | -5 | 4 | 1
COc1ccc(C2C(O)C(c3c[nH]c4ccccc34)=NN2C(=O)CCl)cc1 (stereo not drawn) | / | / | 102* | / | 108* | 102* | 99* | 101* | 100*
CCOC(=O)c1[nH]c(C)c(C(=O)N2CCc3ccccc32)c1C | 81* | 85* | 92* | 96* | 90* | 77* | 80* | 62* | 55*
SMILES | Ba/F3 V617F tox | BaF3 parental | IEC-6 tox-1 | APP transl inh | aSyn 5UTR inh | KLF5 inhibitor | KLF5 inh confirm | IEC-6 tox-2 | IEC-6 tox confirm
O=C(Nc1ccccc1C(=O)N1CCCCCC1)c1ccc(F)cc1 | / | / | -8 | / | 3 | -43 | / | / | /
CC1Sc2ccc(S(=O)(=O)N3CCC(C(=O)Nc4cccc(Cl)c4)CC3)cc2NC1=O (stereo not drawn) | / | / | 8 | / | -2 | -32 | / | / | /
COc1ccc(C(=O)Nc2cccc(OC)c2)cc1 | 0 | 1 | 1 | -134 | 4 | -128 | / | / | /
CC1=Nc2ccccc2/C1=C\c1sc(Nc2ccc(C)cc2)nc1O | 76* | 75* | 79* | 96* | -5 | 66* | 85* | 58* | 54*
CC(=O)N1CCc2c(sc3c2c(=O)n(-c2ccccc2)c(=O)n3CC(=O)NCC2CCCO2)C1 (stereo not drawn) | / | / | -6 | / | 5 | -34 | / | / | /
CCOc1ccc(NC(=O)CN(C)C(=O)CCNC(=O)c2ccccc2Cl)cc1OCC | / | / | / | / | 8 | / | / | / | /
CC(C)C(=O)NCCCc1ccccc1 | 1 | 1 | 4 | 1 | 5 | -4 | / | / | /
COc1cccc(Cn2c(NCc3cccnc3)nc3c2c(=O)n(C)c(=O)n3C)c1 | 91* | 90* | 88* | 33 | 71* | 84* | 97* | 70* | 81*
O=c1cc(-c2cccc(F)c2)[nH]c2ccccc12 | 78* | 78* | 86* | 94* | 87* | 75* | 85* | 60* | 57*
CC(C)c1ccc(O)c(NC(=S)NC(=O)c2cccnc2)c1 | 3 | 4 | 34* | 12 | -49 | 18 | / | / | -3
COc1cc(OC)nc(-n2ncc(Br)c(Br)c2=O)n1 | 96* | 87* | 56* | 94* | / | -20 | / | / | 70*
CC(=O)Nc1ccc(S(=O)(=O)N2CCC(C(=O)NCCc3c[nH]c4ccccc34)CC2)cc1 | / | / | -5 | / | 15 | -19 | / | / | /
Cc1ccc(CNC(=O)Cc2ccc(-n3cccc3)cc2)cc1 | 4 | 8 | 3 | 25 | -3 | -18 | / | / | /
O=c1nccc(N/N=C/c2ccccc2O)[nH]1 | / | / | 96* | / | -4 | 88* | -4 | 11 | 16
CCOC(=O)C(C)Oc1cccc2c(=O)n(CC(=O)NCc3ccco3)ccc12 (stereo not drawn) | 77* | 68* | 77* | 94* | 73* | 77* | 80* | 55* | 52*

Bioassay records: PubChem BioAssay, several laboratories
